We go through 27 molecules from the supplement of paper PMC13380429.

The structures appear in SMILES notation.

The test system of assay [1] is Vero E6 infected with SARS-CoV-2. The experiment in a line: morphology score (similarity to uninfected cells); higher = more like uninfected cells. To be noted: 24 h.
Assay [2] has the same test system. The experiment in a line: SARS-CoV-2 infection rate relative to infected DMSO; higher = more infection, active = 60 or less. To be noted: 24 h.

Regarding `C=C(NC(=O)C(=C)NC(=O)c1csc(C2=N[C@@H]3c4csc(n4)[C@H]4NC(=O)c5csc(n5)[C@H]([C@](C)(O)[C@@H](C)O)NC(=O)[C@H]5CSC(=N5)/C(=C/C)NC(=O)[C@H]([C@@H](C)O)NC(=O)c5csc(n5)[C@]3(CC2)NC(=O)[C@H](C)NC(=O)C(=C)NC(=O)[C@H](C)NC(=O)[C@H]([C@@H](C)CC)N[C@@H]2C=Cc3c([C@H](C)O)cc(nc3[C@H]2O)C(=O)O[C@@H]4C)n1)C(N)=O` [thiostrepton] (10 µM), the morphology score in assay [1] worked out at 0.148. Moreover, the SARS-CoV-2 infection rate in assay [2] is 92.5% (inactive).
For `Cc1nc2ccc(-n3ncc(C(=O)c4cc5ccccc5[nH]4)c3N)cc2[nH]1` (0.833333 µM), in that order: 0.131 and 101% (inactive).
With `CC(C)(O)c1ccccc1CC[C@@H](SCC1(CC(=O)O)CC1)c1cccc(/C=C/c2ccc3ccc(Cl)cc3n2)c1` [montelukast] (10 µM), the morphology score in assay [1] came to 0.169. In addition, the SARS-CoV-2 infection rate in assay [2] is 92.5% (inactive).
Consider `COc1ccc(OC)c(C(O)C(C)N)c1` (centres undefined) [methoxamine] (10 µM), for which the morphology score in assay [1] is -0.12. Besides, the SARS-CoV-2 infection rate in assay [2] is 108% (inactive).
For `Cc1ccc(-c2c(-c3nn(C)c4ncnc(N5CC[C@H](N6CCCCC6)C5)c34)cnn2C)cc1` (10 µM), the morphology score in assay [1] came out at 0.14. For the same molecule, the SARS-CoV-2 infection rate in assay [2] is 100% (inactive).
In the same order, the values of `Cc1cc2sc(NC(=O)Cc3ccccc3)nc2cc1Cl` (10 µM) are 0.407 and 76.5% (inactive).
As for `NC(=O)c1cccc(N)c1` [3-amino-benzamide] (10 µM), the morphology score in assay [1] was -0.037. The SARS-CoV-2 infection rate in assay [2] is 102% (inactive).
In the same order, the values of `COc1ccc(-c2oc3cc(OC)ccc3c2C(=O)c2ccc(C#N)cc2)cc1` (10 µM) are 0.111 and 97% (inactive).
Take `CCS(=O)(=O)Nc1ccc2c(c1)/C(=C(/Nc1ccc(CN3CCCCC3)cc1)c1ccccc1)C(=O)N2` [hesperadin] (10 µM): in assay [1], the morphology score is -0.262. For the same molecule, in assay [2], the SARS-CoV-2 infection rate is 110% (inactive).
In the same order, the values of `CC(C)N(CCCNC(=O)Nc1ccc(C(C)(C)C)cc1)C[C@H]1O[C@@H](n2cc(Br)c3c(N)ncnc32)[C@H](O)[C@@H]1O` (10 µM) are -0.0211 and 120% (inactive).
In the case of `Nc1ncccc1-c1nc2ccc(-c3ccccc3)nc2n1-c1ccc(C2(N)CCC2)cc1` (10 µM), the morphology score in assay [1] turned out to be 0.702. For the same molecule, the SARS-CoV-2 infection rate in assay [2] was 29.5% (active).
For `NC(=O)C(c1ccccc1)(c1ccc(F)cc1)c1ccc(F)cc1` [senicapoc] (10 µM), in that order: -0.127 and 114% (inactive).
In the same order, the values of `CN(C(=O)CCCOc1ccc2[nH]c(=O)ccc2c1)C1CCCCC1` [cilostamide] (10 µM) are -0.131 and 103% (inactive).
In the same order, the values of `C[C@@H](NC(=O)CCc1nc2ccccc2c(=O)[nH]1)c1ccccc1` (10 µM) are 0.239 and 95.5% (inactive).
As for `O=C([O-])c1ccccn1.O=C([O-])c1ccccn1.O=C([O-])c1ccccn1.[Cr+3]` [chromium-picolinate] (10 µM), the morphology score in assay [1] was -0.0147. For the same molecule, in assay [2], the SARS-CoV-2 infection rate is 112% (inactive).
For `C/C(=C\C(=O)OCCCCCCCCC(=O)O)C[C@@H]1OC[C@H](C[C@@H]2O[C@H]2[C@@H](C)[C@H](C)O)[C@@H](O)[C@H]1O` [mupirocin] (10 µM), in that order: 0.0465 and 110% (inactive).
In the same order, the values of `COc1cc(OC)cc(-c2ccc3c(-c4ccc(F)cc4)n[nH]c3n2)c1` (10 µM) are 0.102 and 106% (inactive).
On to `C[C@H](Nc1ncnc2[nH]cnc12)c1nc2ccc(F)cc2c(=O)n1-c1ccccc1` [acalisib] (0.833333 µM), for which the morphology score in assay [1] is -0.115. Moreover, the SARS-CoV-2 infection rate in assay [2] was 110% (inactive).
In the same order, the values of `CC(C)NCCCn1c(Sc2cc3c(cc2I)OCO3)nc2c(N)ncnc21` (0.833333 µM) are 0.255 and 96.5% (inactive).
In the same order, the values of `COc1ccc2cccc(N3CCN(CCNC(=O)c4ccc(F)cc4)CC3)c2c1` (10 µM) are 0.241 and 103% (inactive).
For `CC(=O)[C@H]1CC[C@H]2[C@@H]3CC=C4C[C@@H](OC(=O)CCC(=O)O)CC[C@]4(C)[C@H]3CC[C@]12C` [pregnenolone-succinate] (10 µM), in that order: -0.0431 and 104% (inactive).
As to `CN1CC2c3ccccc3Oc3ccc(Cl)cc3C2C1` (centres undefined) [asenapine] (10 µM), the morphology score in assay [1] amounted to 0.67. Also, the SARS-CoV-2 infection rate in assay [2] was 41% (active).
In the same order, the values of `COc1ccccc1C1(O)CCN(CCCn2c3ccccc3c3ccccc32)CC1` (0.833333 µM) are 0.0278 and 97.5% (inactive).
`C[C@H](N)Cc1cccc(O)c1` [gepefrine] (10 µM): the morphology score in assay [1] was -0.0218. The SARS-CoV-2 infection rate in assay [2] is 106% (inactive).
For `CC(C)(C)[C@]1(O)CCN2C[C@H]3c4ccccc4CCc4cccc(c43)[C@@H]2C1` [butaclamol] (10 µM), in that order: 0.273 and 101% (inactive).
In the same order, the values of `Nc1ccc(-c2nc3ccc(-c4nc5ccc(N)cc5[nH]4)cc3[nH]2)cc1` (10 µM) are -0.218 and 108% (inactive).
For `N=C(N)c1ccc(/N=N/Nc2ccc(C(=N)N)cc2)cc1` [diminazene-aceturate] (10 µM), in that order: 0.318 and 86% (inactive).
